The nature of test [1]: compounds binding Alexa647 anti-His antibody – biochemical, small-molecule microarray, 635 nm fluorescence, artefact control for SMM control protein annotation, primary screen (AID 1128).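 Note: score merges feature fluorescence with signal-to-noise for each printed compound spot.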 The settings on record: higher = more signal.
For test [2], the system named is Human papillomavirus type 1a E7 protein (residues 1-88). Put plainly: HPV1a E7 small-molecule binders, primary screen, biochemical, small-molecule microarray, residues 1-88, 635 nm (AID 1129). The settings on record: small-molecule microarray binding, fluorescence 635 nm; higher = more signal.
Test [3] concerns the target Focal adhesion kinase 1 (Homo sapiens) (UniProt Q05397). Put plainly: PTK2 protein binding on printed compound slides – biochemical, small-molecule microarray, 635/667 nm fluorescence, BSA, DTT, primary screen (AID 1130).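 Note: composite of spot emission at 667 nm and signal to noise over triplicate slides.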 The settings on record: 635 nm fluorescence, higher = more signal.
For test [4], the system named is Fibrinogen (Alexa647-labelled). Put plainly: Alexa647-fibrinogen binding to printed small molecules – biochemical, small-molecule microarray, 635/667 nm fluorescence, artefact control for SMM control-protein annotation, profiling panel (AID 1131).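 Note: z-score merges 667 nm fluorescence with per-spot signal-to-noise over triplicate slides.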 The following applies: fibrinogen-A647 binding fluorescence, higher = more signal.
Test [5] addresses Follistatin (Homo sapiens) (UniProt P19883). Put plainly: FST protein binding to printed compounds – biochemical, small-molecule microarray, 635/667 nm fluorescence, primary screen (AID 1132). The settings on record: 635 nm fluorescence, higher = more signal.
In test [6] the target is Fibroblast growth factor 2 (Homo sapiens) (UniProt P09038). Put plainly: basic fibroblast growth factor binding to printed compounds – biochemical, small-molecule microarray, 635/667 nm fluorescence, primary screen (AID 1133). The following applies: FGF2, fluorescence 635/667, higher = more signal.
Test [7] in a line: JC-1 mitochondrial potential readout, lung cancer cells – cell-based, A549, JC-1 fluorescence, basal, 24 h, 100 nL, profiling panel (AID 1138).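 Note: A549 lung adenocarcinoma cells under basal conditions with no added stimulus; test concentration not given here.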 The settings on record: higher = more signal.
In a further test the test system is Lefty1. Put plainly: Lefty1 protein binding to printed compounds – biochemical, small-molecule microarray, 635/667 nm fluorescence, primary screen (AID 1139). The settings on record: fluorescence 635/667, higher = more signal.
The test system of test [8] is wheat germ agglutinin (Triticum aestivum), Alexa647-labelled. Put plainly: Alexa647-WGA lectin binding to printed small molecules – biochemical, small-molecule microarray, 635/667 nm fluorescence, artefact control for SMM control-protein annotation, profiling panel (AID 1140).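 Note: score merges 667 nm feature emission with signal to noise over triplicate slides.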 The settings on record: WGA-A647 binding, 635 nm fluorescence, higher = more signal.
Test [9] deals with Luciferin 4-monooxygenase (Photinus pyralis) (UniProt P08659). The experiment in a line: inhibition of purified Photinus pyralis luciferase – biochemical, luminescence, purified enzyme, 2006 set, primary screen (AID 1141).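 Note: cell-free assay with purified firefly luciferase at 100 ng per well in PBS; test concentration not given here.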 The settings on record: purified firefly luciferase, SteadyGlo luminescence, 30 min; higher = more signal, called active from +8 up or from −8 down.

Calls of active or inactive are those of the source.

Follistatin (Homo sapiens), sequence (P19883 whole entry, looked up): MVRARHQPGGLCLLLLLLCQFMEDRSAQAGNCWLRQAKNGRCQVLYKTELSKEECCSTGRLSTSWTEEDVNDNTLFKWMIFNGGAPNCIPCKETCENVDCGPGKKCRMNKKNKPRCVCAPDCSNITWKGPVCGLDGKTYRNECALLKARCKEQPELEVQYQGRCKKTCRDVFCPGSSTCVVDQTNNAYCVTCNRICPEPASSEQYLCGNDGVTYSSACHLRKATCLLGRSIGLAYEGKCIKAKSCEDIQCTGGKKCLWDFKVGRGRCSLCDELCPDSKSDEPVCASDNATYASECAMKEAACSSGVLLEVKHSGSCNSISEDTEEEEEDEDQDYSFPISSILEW
Fibroblast growth factor 2 (Homo sapiens), sequence (P09038 whole entry, looked up): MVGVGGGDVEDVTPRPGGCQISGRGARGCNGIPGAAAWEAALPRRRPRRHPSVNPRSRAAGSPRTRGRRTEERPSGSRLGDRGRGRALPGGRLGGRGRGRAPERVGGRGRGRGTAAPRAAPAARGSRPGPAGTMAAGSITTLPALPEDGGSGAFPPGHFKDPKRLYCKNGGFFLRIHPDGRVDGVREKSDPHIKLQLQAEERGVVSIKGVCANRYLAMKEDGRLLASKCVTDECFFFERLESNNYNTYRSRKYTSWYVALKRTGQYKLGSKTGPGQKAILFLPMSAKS
Luciferin 4-monooxygenase (Photinus pyralis), sequence (P08659 whole entry, looked up): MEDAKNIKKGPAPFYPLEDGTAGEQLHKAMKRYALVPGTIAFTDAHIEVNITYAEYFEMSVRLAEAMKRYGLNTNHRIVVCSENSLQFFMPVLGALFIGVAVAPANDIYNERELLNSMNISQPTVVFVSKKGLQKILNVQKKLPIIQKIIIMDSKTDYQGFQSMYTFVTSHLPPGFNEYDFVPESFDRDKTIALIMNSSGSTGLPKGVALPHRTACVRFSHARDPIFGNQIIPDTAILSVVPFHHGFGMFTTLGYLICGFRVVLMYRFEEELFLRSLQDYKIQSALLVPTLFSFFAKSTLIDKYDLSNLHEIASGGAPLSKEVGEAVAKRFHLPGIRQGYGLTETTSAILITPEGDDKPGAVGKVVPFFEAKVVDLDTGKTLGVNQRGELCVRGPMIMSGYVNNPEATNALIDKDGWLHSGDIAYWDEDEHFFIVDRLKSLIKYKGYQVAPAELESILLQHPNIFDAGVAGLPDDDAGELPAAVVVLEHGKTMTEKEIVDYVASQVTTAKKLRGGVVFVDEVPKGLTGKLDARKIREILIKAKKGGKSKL
Focal adhesion kinase 1 (Homo sapiens), sequence (Q05397 whole entry, looked up): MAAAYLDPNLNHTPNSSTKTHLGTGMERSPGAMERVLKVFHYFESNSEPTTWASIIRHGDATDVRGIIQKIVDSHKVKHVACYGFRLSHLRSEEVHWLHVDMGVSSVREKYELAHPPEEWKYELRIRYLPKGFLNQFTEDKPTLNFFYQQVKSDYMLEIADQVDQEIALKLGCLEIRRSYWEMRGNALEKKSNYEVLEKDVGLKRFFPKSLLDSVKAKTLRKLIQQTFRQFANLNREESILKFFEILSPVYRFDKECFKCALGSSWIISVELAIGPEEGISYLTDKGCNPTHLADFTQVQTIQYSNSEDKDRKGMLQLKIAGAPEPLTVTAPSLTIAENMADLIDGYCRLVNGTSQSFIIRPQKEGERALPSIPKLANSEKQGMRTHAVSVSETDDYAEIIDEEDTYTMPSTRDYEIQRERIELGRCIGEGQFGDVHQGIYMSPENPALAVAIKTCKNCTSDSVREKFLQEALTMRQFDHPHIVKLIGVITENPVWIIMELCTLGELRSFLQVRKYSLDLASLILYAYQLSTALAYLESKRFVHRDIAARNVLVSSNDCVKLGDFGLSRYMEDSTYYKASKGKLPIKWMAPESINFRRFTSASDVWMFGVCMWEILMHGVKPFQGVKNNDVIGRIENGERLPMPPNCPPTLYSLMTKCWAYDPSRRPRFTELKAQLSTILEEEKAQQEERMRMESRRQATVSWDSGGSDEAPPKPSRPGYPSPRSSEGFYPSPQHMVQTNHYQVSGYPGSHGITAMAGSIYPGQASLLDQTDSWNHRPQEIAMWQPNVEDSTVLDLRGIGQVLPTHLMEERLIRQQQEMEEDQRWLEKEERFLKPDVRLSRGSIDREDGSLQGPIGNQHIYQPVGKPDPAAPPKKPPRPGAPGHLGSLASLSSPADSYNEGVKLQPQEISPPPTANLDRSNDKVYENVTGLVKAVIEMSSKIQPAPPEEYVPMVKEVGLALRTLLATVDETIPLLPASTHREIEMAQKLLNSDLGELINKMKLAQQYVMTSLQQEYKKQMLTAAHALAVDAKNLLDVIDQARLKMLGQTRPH

On to `COc1ccc(C#Cc2ccc3c(c2)[C@]2(C(=O)N3)[C@H](c3ccc(OCCO)cc3)N3[C@H](c4ccccc4)[C@H](c4ccccc4)OC(=O)[C@H]3[C@@H]2C(=O)N2CCN(c3ncccn3)CC2)cc1`, for which the composite z-score in test [1] was found to be 0.197; in [2], 0.816; in [3] it was 0.0451; in test [4], 0.771; in [5], 1.01; in test [6], 0.0495. Besides, the composite z-score came to 0.305 in the test with Lefty1 and 0.776 in test [8]. Also, the z-score in test [7] is -1.38; in test [9], 0.713 (inactive).

As to `[N-]=[N+]=Nc1ccccc1[C@H]1OC(c2ccc(OCCCO)cc2)=N[C@@]1(Cc1ccccc1)C(=O)NCc1ccccc1`, the composite z-score in test [1] amounted to 1.29; in test [2], 1.2; in [3], 0.425; in test [4], 0.997; in test [5], 1.15; in test [6], 0.291. Moreover, the composite z-score with Lefty1 was 0.362; in [8] it was 0.415. In addition, the figures for the z-score in test [7] and in test [9] were 0.361 and -6.55 (inactive), respectively.

Take `COC(=O)C(CC#Cc1ccc2c(c1)[C@]1(C(=O)N2)[C@H](C(=O)N2CCc3cc(OC)c(OC)cc3C2)[C@H]2C(=O)O[C@H](c3ccccc3)[C@H](c3ccccc3)N2[C@@H]1c1ccc(O)cc1)C(=O)OC`: the composite z-score in test [1] is 2.77; in test [2], 1.22; in test [3] it was 0.695; in test [4], 0.867; in test [5] it was 1.49; in test [6] it was 1.84. For the same molecule, the composite z-score amounted to 1.14 with Lefty1 and 0.664 in test [8]. In addition, the values for the z-score in [7] and in [9] were -1.48 and 8.96 (active), respectively.

On to `CN(C)C(=O)[C@@]1(Cc2ccccc2N=[N+]=[N-])N=C(c2ccc(OCCCO)cc2)O[C@H]1c1ccccc1N=[N+]=[N-]`, for which the composite z-score in [1] is 1.85; in test [2], 1.19; in test [3], 0.921; in [4], 0.887; in test [5] it was 1.01; in test [6], -0.118. The composite z-score with Lefty1 worked out at 0.16; in test [8] it was 0.98. Further, the results for the z-score in [7] and in test [9] were 2.01 and -2.25 (inactive), respectively.

`CN(C)CCCC[C@@H]1NC(=O)[C@H]2C[C@@H](C(=O)NCCCCCCNC(=O)CS)[C@@H](c3ccc(O)cc3)N2C1=O`: the composite z-score in [1] is 0.135; in test [2], 0.0218; in test [3] it was 1.05; in [4], -0.934; in [5], 1.32; in test [6] it was 0.804. In addition, the composite z-score in the test on Lefty1 was 0.628; in test [8], -0.149. For the same molecule, the results for the z-score in [7] and in [9] were -0.685 and 0.78 (inactive), respectively.

In the case of `COCCOC(=O)N1C(=O)[C@@]2(c3cc(C#CC4(O)CCCCCC4)ccc31)[C@H](C(=O)N1CCc3cc(OC)c(OC)cc3C1)[C@H]1C(=O)O[C@H](c3ccccc3)[C@H](c3ccccc3)N1[C@@H]2c1ccccc1OCCO`, the composite z-score in test [1] was 1.07; in test [2] it was 1.17; in [3], 0.32; in test [4] it was 0.608; in test [5] it was 1.36; in test [6], 1.48. Further, the composite z-score came out at 1.28 in the test on Lefty1 and 0.859 in [8]. The z-score in test [7] is -0.651; in test [9], -1.72 (inactive).

Turning to `COc1ccc(C(=O)Nc2ccc(CN3C(=O)[C@]4(O[C@H](CCn5cc([C@H](O)c6ccccc6)nn5)[C@@H]([Si](C)(C)c5ccc(OC)cc5)[C@@H]4C)c4ccccc43)cc2)cc1`, the composite z-score in test [1] was -0.271; in test [2] it was -0.303; in test [3] it was -0.288; in test [4] it was 0.107; in test [5], 0.971; in test [6], -0.224. The composite z-score in the test on Lefty1 came out at 0.444; in test [8], 0.849. In addition, the results for the z-score in test [7] and in [9] were 0.496 and -0.363 (inactive), respectively.

With `COc1cccc(C)c1NC(=O)O[C@H]1[C@H](OC(=O)Nc2ccccc2)[C@H](OC(=O)Nc2ccccc2)[C@@H](OC)O[C@@H]1CO`, the composite z-score was 1.44 in [1]; 1.26 in test [2]; 1.01 in test [3]; 0.442 in test [4]; 0.615 in test [5]; -0.21 in test [6]. Further, the composite z-score is -0.337 in the test with Lefty1 and 0.861 in test [8]. The z-score is 0.138 in [7] and -0.852 (inactive) in test [9].

For the origin of these results see PubChem BioAssay.
